Each structure is given as a SMILES string. Calls of active or inactive are those of the source. The call rests on the fitted dose curve; in most records, active means well fitted curve in the direction sought with a large enough effect in the repeat runs; inconclusive means weak or mixed curves; inactive means flat fitted curve, though single readings scatter.
On the % scale 0 is the no-effect control and ±100 the full control effect.

The nature of this test: qHTS assay to test for compound auto fluorescence at 535 nm (green) in HEK293 cell free culture (AID 720682). Conditions: cell-free medium, green autofluorescence 485/535 nm, hits give high values; series mostly up to 91.3 µM. The text has this: U.S. Tox21 Program National Center for Advancing Translational Sciences [NCATS] NIH Chemical Genomics Center [NCGC] U.S. Environmental Protection Agency [EPA] National Institutes of Environmental Health Sciences [NIEHS] National Toxicology Program [NTP] U.S. Food and Drug Administration [FDA] Tox21 Assay Overview: Compound auto fluorescence often interferes with screening of the compound library against various biological targets and signaling pathways. Some of these compounds may have fluorophoric properties. Such properties may interfere with the assay outputs resulting in false positives and/or negatives. To decrease such complications and ensure the compound activities are relevant in terms of biological response, the Tox21 10K compound library was screened for auto fluorescence. From the fluorophores used as reporter signals in our screening assays, the auto fluorescence equivalencies of compounds against three fluorophores have been evaluated: Triamterene, Fluorescein and Rose Bengal sodium for blue, green and red fluorescence, respectively. The fluorescence intensities were measured using Excitation/Emission wavelengths at 405/460nm, 485/535nm and 540/590nm for blue, green and red labels, respectively. This assay includes the green fluorescence data.
Tox21 Assay Protocol Summary: 5 uL of culture medium (DMEM containing 10% FBS) per well was dispensed into black wall/clear bottom 1536-well plates using a Multidrop Combi Dispenser (ThermoFisher Scientific, Waltham, MA). After 23 nL compound or DMSO vehicle was transferred into assay plate by a pintool work station (Kalypsys, San Diego, CA), fluorescence intensities in the assay plates were measured by an Envision (PerkinElmer, Shelton, CT) plate reader using three labels for measuring blue, green and red fluorescence at […] 460, 535 and 590nm respectively.
For orientation: qHTS replaces the single test concentration by a dilution series.
On to `Cc1ccc(N)cc1[N+](=O)[O-]`, for which the compound was called inactive.

Consider `CCCCCCCCCCCCI`, for which the call was inactive.

For the compound `CCCOc1ccccc1-c1nc2n[nH]nc2c(=O)[nH]1`, the compound was classed as inactive.

Regarding `CC(C)N1C(=O)c2ccccc2C1=O`, the outcome was inactive.

As for `CC(C)c1ccc2oc3nc(N)c(C(=O)O)cc3c(=O)c2c1`, the call was inactive.

For `CC(C)(C)C(=O)/C=C/c1ccc(Cl)cc1`, the compound was classed as inactive.

On to `CC(=O)c1ccc(C)cc1`, for which the compound was classed as inactive.

In the case of `N[C@@H](CS)C(=O)O`, the compound was called inactive.

As to `CCC(=O)c1cccc(Cl)c1`, the outcome was inactive.

As for `CC(C)CCCC(C)CCCC(C)CCCCC(C)CCCC(C)CCCC(C)C` (stereo not given), the call was inactive.

As for `NCC[C@H](O)C(=O)N[C@@H]1C[C@H](N)[C@@H](O[C@H]2O[C@H](CN)[C@@H](O)[C@H](O)[C@H]2O)[C@H](O)[C@H]1O[C@H]1O[C@H](CO)[C@@H](O)[C@H](N)[C@H]1O`, the result was inactive.

Take `c1ccc(SCCSc2ccccc2)cc1`: the compound was called inactive.

Take `CC(C)COC(=O)c1ccccc1O`: the result was inactive.

Turning to `C=CCn1c(=O)n([C@@H]2O[C@H](CO)[C@@H](O)[C@H]2O)c2nc(N)[nH]c(=O)c21`, the call was inactive.

As for `O=S(=O)(c1cccc2cnccc12)N1CCCNCC1`, the compound was classed as inactive.

Regarding `N#CCc1ccccc1[N+](=O)[O-]`, the compound was classed as inactive.

Take `CCOC(=O)Nc1ccc2c(c1)N(C(=O)CCN1CCOCC1)c1ccccc1S2`: the activity change was -0.0159% [at 18.6 µM] (inactive).

As to `COC(=O)CCCC(=O)O`, the compound was classed as inactive.

For the compound `C[C@H]1O[C@@H](n2cc(F)c(=O)[nH]c2=O)[C@H](O)[C@@H]1O`, the call was inactive.

As to `CC1=CC(=O)CCC1`, the compound was called inactive.

In the case of `Oc1cc(O)c2c(c1)O[C@H](c1ccc(O)c(O)c1)[C@H](O)C2`, the call was inactive.

In the case of `CC(C)c1cccc(C(C)C)c1N`, the compound was called inactive.

As to `C(=C(c1ccccc1)c1ccccc1)c1ccccc1`, the call was inactive.

`CC(C)=CCC/C(C)=C/C(=O)O`: the outcome was inactive.

`CCOC(=O)[C@H](CCc1ccccc1)N[C@@H](C)C(=O)N1CCC[C@H]1C(=O)O`: the compound was classed as inactive.

In the case of `O=C(O)c1cccc(C(=O)O)n1`, the outcome was inactive.

On to `CC(C)CCCCCCN`, for which the compound was called inactive.

With `COc1nc(C)nc(N)n1`, the result was inactive.

Take `CC(=O)O[C@H](CC(=O)[O-])C[N+](C)(C)C`: the call was inactive.

With `CCC(C)(C)C1CCC(OC)CC1` (stereo not given), the compound was called inactive.

Turning to `CCCCc1ccc(N)cc1`, the result was inactive.

Take `O=C1C(CCS(=O)c2ccccc2)C(=O)N(c2ccccc2)N1c1ccccc1` (stereo not given): the activity change is 0.112% [at 18.6 µM] (inactive).

As for `CCCC=O`, the compound was called inactive.

In the case of `N#CC1(O)CCCCC1`, the call was inactive.

`CCCCCCOC(=O)CC(CC(=O)OCCCCCC)(OC(=O)CCC)C(=O)OCCCCCC`: the compound was called inactive.

On to `CCCCC1CCCCC(=O)O1` (stereo not given), for which the compound was called inactive.

Regarding `CN(C)CCn1nnnc1SCC1=C(C(=O)O)N2C(=O)[C@@H](NC(=O)Cc3csc(N)n3)[C@H]2SC1`, the activity change was 0.0595% [at 18.6 µM] (inactive).

For the compound `CN(C)CCOC(c1ccc(Cl)cc1)c1ccccn1` (stereo not given), the compound was classed as inactive.

As to `CCCCN(CCO)CCO`, the call was inactive.

As for `CC(C)[C@H](N)C(=O)OCCOCn1cnc2c(=O)[nH]c(N)nc21`, the call was inactive.
